# Activity calls are given as the source filed them. Rule as the data show it: active = inhibition above about 31%; inactive = the rest.
# Experiment: MRP1 drug-resistance reversers in H69AR cells – cell-based, doxorubicin co-treatment, pilot screen (AID 601)
# Conditions: H69AR cells, CellTiter-Glo, 72 h; compound alone cytotoxicity; at 10 µM
row,Structure (SMILES),viability [%]
1,O=C(O)CC1SC(=Nc2cccc(C(F)(F)F)c2)NC1=O (stereo unspecified),103
2,CCOC(=O)Nc1sc(=S)n(C)c1C,98
3,CCCn1nc(NS(=O)(=O)c2ccccc2)c2cc3ccccc3nc21,120
4,COc1ccc2[nH]c(=O)c(CN(Cc3cccs3)S(=O)(=O)c3cccc4nsnc34)cc2c1,5.33
5,CC(C)C(c1nnnn1CC1CCCO1)N1CCN(Cc2ccc3c(c2)OCO3)CC1 (stereo unspecified),95.3
6,COc1cc2c(cc1NC(=O)CN1CCN(S(=O)(=O)c3ccc(F)cc3)CC1)oc1ccccc12,95.7
7,CCCn1c2c(c(O)c(C(=O)Nc3ccc(C)cn3)c1=O)CCCC2,88
8,O=S(=O)(Nc1cccnc1)c1cc(Cl)ccc1Cl,82.8
9,CCN(CC(=O)Nc1ccc(S(N)(=O)=O)cc1)S(=O)(=O)c1cc(C)ccc1OC,114
10,O=S(=O)(NCC(c1cccnc1)N1CCN(c2ccccc2)CC1)c1cc(F)ccc1F (stereo unspecified),86.4
11,Cc1ccc2oc(C(=O)Nc3c(C)n(C)n(-c4ccccc4)c3=O)c(C)c2c1,104
12,C/C=C/c1ccc(OCCn2cncn2)c(OC)c1,89.8
13,Cc1ccnc(SCCn2c(N3CCCCC3)nc3c2c(=O)n(C)c(=O)n3C)n1,91.2
14,CCN(CC)S(=O)(=O)c1ccc(NC2c3ccccc3C(=O)N2CCN2CCOCC2)cc1 (stereo unspecified),87
15,CCC(=O)OCCn1c(=O)c2cc3c(=O)n(CCOC(=O)CC)c(=O)c3cc2c1=O,87.2
16,Cc1cc(Br)ccc1NC(=O)CCN1C(=O)c2ccncc2C1=O,95.6
17,Cc1cc(C(=O)O)ccc1-n1c(C)ccc1C,93.2
18,Cc1nn(-c2ccc(F)cc2)c2sc(C(=O)OCC(=O)N3CCC(C)CC3)cc12,102
19,CCOCCCNC(=O)C1CCN(C(=O)Nc2ccc(Cl)cc2)CC1,102
20,CCOc1ccccc1NC(=O)CN(c1ccc(C)cc1)S(=O)(=O)c1c(C)noc1C,81
21,CC(C)(CO)NC(=O)CCCOc1ccc(Cl)cc1Cl,98.1

# Experiment: yeast transport mutant growth inhibition pilot in 384-well plates, post-Golgi transport modulator project (AID 636)
# Conditions: absorbance 615 nm, about 18 h, stronger effect = higher value
row,Structure (SMILES),inhibition
1,CN=C1CC(C)(C)CC(=O)/C1=C(/O)CCC(=O)NC,-2.63% (inactive)
2,CC(C)(C)NC(=O)Cn1nnc(-c2cccs2)n1,-3.87% (inactive)
3,Nc1nnc(SCC(=O)N2CCc3ccccc32)n1-c1ccccc1,-4.8% (inactive)
4,O=C(CSc1ncnc2c1oc1ccccc12)Nc1ccccc1F,-2.27% (inactive)
5,O=C(Nc1cccc(C(F)(F)F)c1)c1cccnc1N1CCCC1,-2% (inactive)
6,Cc1cc(C(F)(F)F)nn1Cc1ccc(C(=O)NCc2ccco2)o1,-0.53% (inactive)
7,O=C(C1CCCN(S(=O)(=O)c2cccnc2)C1)N1CCN(c2ccccn2)CC1 (stereo unspecified),0% (inactive)
8,O=C(CCn1c(=S)[nH]c2cc3c(cc2c1=O)OCO3)N1CCN(C2CCCCC2)CC1,-5.54% (inactive)
9,CC(C)CC(=O)CN1C(=O)C2(OCCO2)c2ccccc21,-5.14% (inactive)
10,CNC(=O)CN(C#N)c1nc(N(C)C)nc(N(C)C)n1,-4.93% (inactive)
11,O=C(Oc1ccc2c(c1)CCC2)N1CCOCC1,4.87% (inactive)
12,CCCn1c(N2CCN(CC(=O)Nc3ccc4c(c3)OCCO4)CC2)nc2ccccc21,-6.18% (inactive)
13,COCc1ccccc1Cn1cnc2c1c(=O)n(C)c(=O)n2C,-5% (inactive)
14,O=C(Nc1ccc(N2CCOCC2)cc1)c1cc2ccccc2o1,-0.26% (inactive)
15,COc1ccc(N2C(=O)CC(NC3CC3)C2=O)cc1 (stereo unspecified),-3.82% (inactive)
16,COc1cccc(C(=O)NCc2nnc(SCC(=O)Nc3nccs3)n2-c2ccccc2)c1,-2.18% (inactive)
17,COCCCN1C(=O)C(O)=C(C(=O)c2ccco2)C1c1ccc(Br)cc1 (stereo unspecified),-6.13% (inactive)
18,Cc1cccc(N2C(=O)CC(N3CCN(Cc4ccc(Cl)cc4)CC3)C2=O)c1 (stereo unspecified),-3.87% (inactive)
19,CS(=O)(=O)N(CC(=O)Nc1ccc2c(c1)OCCO2)Cc1ccccc1,-4.93% (inactive)
20,O=C(O)CC1SC(=Nc2cccc(C(F)(F)F)c2)NC1=O (stereo unspecified),-1.45% (inactive)

row,Structure (SMILES),inhibition
1,CCOC(=O)Nc1sc(=S)n(C)c1C,-3.95% (inactive)
2,CCCn1nc(NS(=O)(=O)c2ccccc2)c2cc3ccccc3nc21,-1.84% (inactive)
3,COc1ccc2[nH]c(=O)c(CN(Cc3cccs3)S(=O)(=O)c3cccc4nsnc34)cc2c1,-6.44% (inactive)
4,CC(C)C(c1nnnn1CC1CCCO1)N1CCN(Cc2ccc3c(c2)OCO3)CC1 (stereo unspecified),-6.44% (inactive)
5,COc1cc2c(cc1NC(=O)CN1CCN(S(=O)(=O)c3ccc(F)cc3)CC1)oc1ccccc12,-2.37% (inactive)
6,CCCn1c2c(c(O)c(C(=O)Nc3ccc(C)cn3)c1=O)CCCC2,-2.89% (inactive)
7,O=S(=O)(Nc1cccnc1)c1cc(Cl)ccc1Cl,-1.03% (inactive)
8,CCN(CC(=O)Nc1ccc(S(N)(=O)=O)cc1)S(=O)(=O)c1cc(C)ccc1OC,-3.55% (inactive)
9,O=S(=O)(NCC(c1cccnc1)N1CCN(c2ccccc2)CC1)c1cc(F)ccc1F (stereo unspecified),5.19% (inactive)
10,Cc1ccc2oc(C(=O)Nc3c(C)n(C)n(-c4ccccc4)c3=O)c(C)c2c1,-7.4% (inactive)
11,C/C=C/c1ccc(OCCn2cncn2)c(OC)c1,0.14% (inactive)
12,Cc1ccnc(SCCn2c(N3CCCCC3)nc3c2c(=O)n(C)c(=O)n3C)n1,-5.66% (inactive)
13,CCN(CC)S(=O)(=O)c1ccc(NC2c3ccccc3C(=O)N2CCN2CCOCC2)cc1 (stereo unspecified),-1.54% (inactive)
14,CCC(=O)OCCn1c(=O)c2cc3c(=O)n(CCOC(=O)CC)c(=O)c3cc2c1=O,4.55% (inactive)
15,Cc1cc(Br)ccc1NC(=O)CCN1C(=O)c2ccncc2C1=O,-3.78% (inactive)
16,Cc1cc(C(=O)O)ccc1-n1c(C)ccc1C,1.32% (inactive)
17,Cc1nn(-c2ccc(F)cc2)c2sc(C(=O)OCC(=O)N3CCC(C)CC3)cc12,-3.87% (inactive)
18,CCOCCCNC(=O)C1CCN(C(=O)Nc2ccc(Cl)cc2)CC1,-5% (inactive)
19,CCOc1ccccc1NC(=O)CN(c1ccc(C)cc1)S(=O)(=O)c1c(C)noc1C,-4.46% (inactive)
20,CC(C)(CO)NC(=O)CCCOc1ccc(Cl)cc1Cl,-0.26% (inactive)

# — PubChem BioAssay
